# Assay outcomes from PubChem BioAssay.
# SMN2 splice enh: increases expression of the SMN2 splice variant; HEK293 SMN2-luciferase splicing reporter, luminescence, 30-36 h; AID 1458; Potency, µM (doses to about 46.1 µM), without a hit: at the top dose activity change, positive = activation, hits mostly activators; hit rate 2.8% among 210,000; also: % of control where 0% means no effect; nearly all actives have a fitted effect of over 55% in size
#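 HEK293 cells carry an SMN2 […]–luciferase reporter in which exon 7 inclusion puts luciferase in frame. Cells were plated 10-12 h before compound addition, then incubated 30-36 h at 37C. ONE-Glo luminescence was read; sodium butyrate at 4.5 mM final served as control.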
# FLuc modulator: inhibits or activates purified firefly luciferase, miR-21 counter-screen | AID 588342 | hit rate 6.9% among 360,000 | P08659 | Potency, µM (titrated, usually from 57.5 µM), without a hit: at the highest dose activity change, negative = inhibition, actives largely listed as inhibitors | purified FLuc, Km substrates, luminescence inhibition;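 also: plate controls were vehicle for no effect and reference inhibitor for full effect; nearly all actives have a fitted effect of over 55% in size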
#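 Purified P. pyralis luciferase (10nM final) with 10uM D-luciferin and 10uM ATP (Km levels) in 50mM Tris acetate pH 7.5, 10mM Mg acetate, 0.01% Tween-20, 0.05% BSA; qHTS 6-point titration, ~60 µM downward; luminescence read.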
# NPC1 promoter act: activates the NPC1 promoter; Huh7 NPC1 promoter luciferase reporter, 24 h; Potency, µM (top dose mostly 9.22 µM), inactives show at the highest dose activation, usual class: activators; hit rate 2.4% among 320,000; AID 485313; also: % of control where 0% means no effect; nearly all actives have a fitted effect of over 60% in size
#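 Luminescence from an NPC1 promoter-driven luciferase reporter in stably transfected Huh7 cells was measured after 24 h compound treatment at 37 °C, followed by 10 min ambient incubation with luciferase detection reagent.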
# ELG1 genotoxic: induces genotoxicity in HEK293T cells with luciferase-tagged ELG1; hit rate 1.3% among 330,000; Potency, µM (titrated, usually from 46 µM), for inactives: top-dose activity change, positive = activation, usual class: activators; HEK293T ELG1-luciferase reporter, luminescence, 16 h; also: % of control where 0% means no effect; nearly all actives have a fitted effect of over 60% in size
#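 Luminescence read-out: rising ELG1-luciferase signal, reflecting elevated ELG1 protein under genetic stress, flags genotoxic compounds. Cells were treated for 16 hr at 37 °C before ONE-Glo detection.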
# Rab9 prom act: activators of Rab9 promoter | Huh7 Rab9 promoter-luciferase reporter, luminescence, 24 h | Potency, µM (series often up to 9.22 µM), for inactives: at the top dose activation, negative = inhibition, usual class: activators | hit rate 2.8% among 320,000 | AID 485297; also: % of control where 0% means no effect; nearly all actives have a fitted effect of over 60% in size
#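 Using Huh7 cells stably transfected with Rab9 promoter–luciferase, compounds were incubated 24 h at 37 °C, 5% CO2; luciferase luminescence was read 10 min after reagent addition.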
# ELG1 DNA repair: ELG1-dependent DNA repair inhibition. Potency, µM (series often up to 46.1 µM), inactives show at the top dose activity change, negative = inhibition, hits mostly inhibitors. HEK293T ELG1-luciferase reporter, luminescence, 16 h; DNA damage induced by 5-fluorouridine. hit rate 2.3% among 330,000; also: % is scaled to controls: 0 for no effect and ±100 for the full control effect; nearly all actives have a fitted effect of over 55% in size
#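 DMSO vehicle served as the neutral condition. Each well held 2,000 cells given 5-fluorouridine plus compound; after 16 hr at 37 °C/5% CO2, ONE-Glo was added and luciferase measured 30 min later.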
# ELG1-Luc inh: inhibits ELG1-dependent DNA repair in HEK293T cells, confirmed | shares compounds with ELG1 DNA repair | HEK293T ELG1-luciferase levels, luminescence; cells co-treated with 5-fluorouridine | Potency, µM (series often up to 46.1 µM), for inactives: top-dose activity change, negative = inhibition, usual class: inhibitors | hit rate 68% among 670 | AID 624248; also: % is scaled to controls: 0 for no effect and ±100 for the full control effect; nearly all actives have a fitted effect of over 55% in size
# ELG1 MMS Luc: confirmation of human ELG1 repair inhibitors, MMS stimulated; shares compounds with ELG1 DNA repair; hit rate 53% among 670; HEK293T luciferase-tagged ELG1 level, MMS stimulated; Potency, µM (series often up to 46.1 µM), inactives show top-dose activity change, negative = inhibition, most hits filed as inhibitors; also: % is scaled to controls: 0 for no effect and ±100 for the full control effect; nearly all actives have a fitted effect of over 60% in size
# ELG1 5-FU: confirmation of ELG1 repair inhibitors: viability with 5FU. cell viability with 5-FU, ELG1-dependent repair. Potency, µM (titrated, usually from 46.1 µM), inactives show at the highest dose activity change, negative = viability loss, most hits filed as cytotoxic. shares compounds with ELG1 DNA repair. AID 624250. 670 tested, under 10 active;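 also: ELG1-luc HEK293T cells cotreated with 5-fluorouridine at 10 µM final; viability measured 16 h after compound addition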
# ELG1 MMS viab: confirmation of ELG1 repair inhibitors: viability with MMS; shares compounds with ELG1 DNA repair; Cell viability with MMS, ELG1-dependent DNA repair; Potency, µM (top dose mostly 46.1 µM), for inactives: at the top dose activity change, negative = viability loss, usual class: cytotoxic; hit rate 33% among 670; AID 624251;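 also: ELG1-luc HEK293T cells co-treated with 10 µM MMS; viability read 16 h after compound addition; % is scaled to controls: 0 for no effect and ±100 for the full control effect; nearly all actives have a fitted effect of over 60% in size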
# Cell viab unstim: counter-screen for ELG1 repair inhibitors: unstimulated cell viability; hit rate 8% among 900; AID 624252; Potency, µM (series often up to 45.9 µM), without a hit: at the highest dose activity change, negative = loss of viability, usual class: cytotoxic; shares compounds with ELG1 DNA repair; cell viability counter-screen, unstimulated, luminescence;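 also: compound exposure lasted 16 hours before reading; % is scaled to controls: 0 for no effect and ±100 for the full control effect; nearly all actives have a fitted effect of over 55% in size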
# Active calls of the source: *; ? = inconclusive; / = no result given. Rows were chosen to be rich in hits. Some 9.3% of all compounds tested hit in one or more screens of this group. Calls follow the shape of the dose curve; as a rule, active = well fitted curve in the direction sought with a large enough effect; inconclusive = small, poorly fitted or top-dose-only effect, or another doubt; inactive = no such curve, though single readings can be large; an effect the other way counts as inactive or inconclusive. Potency is read from the fitted curve at half-maximal effect.
SMILES,SMN2 splice enh,FLuc modulator,NPC1 promoter act,ELG1 genotoxic,Rab9 prom act,ELG1 DNA repair,ELG1-Luc inh,ELG1 MMS Luc,ELG1 5-FU,ELG1 MMS viab,Cell viab unstim
CC(C)(C)n1ncc2c(=O)n(CC(=O)Nc3ccc(Cl)cc3)cnc21,-14%,1%,1%,-1%,2%,-11%,/,/,/,/,/
CCOC(=O)c1ccc(NC(=O)CN2C(=O)CNC2=O)cc1,-5%,-14%,0%,0%,3%,?,/,/,/,/,/
CCOc1ccc(NC(=O)c2nc(S(=O)(=O)Cc3ccccc3F)ncc2Cl)cc1,8%,-3%,/,/,/,/,/,/,/,/,/
COc1ccc(C2OC(=O)CC2C(=O)NCc2ccccc2Cl)cc1OC (stereo unspecified),2%,0%,-2%,9%,-1%,-2%,/,/,/,/,/
CN(C(=O)CN1C(=O)c2ccccc2S1(=O)=O)C1CCCCC1,/,/,/,?,/,?,/,/,/,/,-2%
Cc1ccc(NC(=S)N(Cc2cccs2)Cc2cc3cccc(C)c3[nH]c2=O)cc1,-35%,0%,-3%,-7%,-4%,?,4.4µM*,?,?,-4%,-12%
N/C(=N\OC(=O)Cc1ccccc1)c1cccnc1,-12%,-2%,-4%,3%,-4%,14%,/,/,/,/,/
O=C(COc1ccccc1Cl)Nc1ccc(-c2nc3ccccc3s2)cc1,0.79µM*,-2%,/,/,/,/,/,/,/,/,?
CCOc1ccc(C(=O)CCC(=O)N2CCN(c3ccc(O)cc3)CC2)cc1,/,/,/,2%,/,3%,/,/,/,/,/
COc1ccc(NS(=O)(=O)c2cccc(C(=O)OCC(=O)N3CCN(c4ccc(OC)cc4)CC3)c2)cc1,/,-19%,-4%,?,-9%,4.6µM*,?,7.9µM*,-7%,7.9µM*,?
CCOCCCNC(=O)C1CCN(c2cc(C)nc3c(-c4ccc(OC)c(OC)c4)c(C)nn23)CC1,-2%,0%,-3%,-2%,7%,2.6µM*,?,17%,?,1%,-19%
CCC(C)[C@H](NC(=O)NCCC1=CCCCC1)C(=O)O (stereo partly specified),/,0%,3%,-1%,-2%,10%,/,/,/,/,/
O=C(Nc1ccc(Cl)cc1)c1nc[nH]c1C(=O)NCCCCNC(=O)c1[nH]cnc1C(=O)Nc1ccc(Cl)cc1,/,/,/,-10%,/,2.9µM*,2.5µM*,11µM*,-4%,25µM*,?
O=C(NCCCc1nc2ccccc2[nH]1)c1ccco1,/,3%,-4%,7%,1%,8%,/,/,/,/,/
